From PubChem
TDP1 cell CPT: qHTS for Inhibitors of human tyrosyl-DNA phosphodiesterase 1 (TDP1): qHTS in cells in presence of CPT. Potency, µM (highest dose often 46.2 µM), most hits filed as inhibitors. chicken DT40 Tdp1-/-;hTDP1 cells + 20 nM CPT, ATP luminescence, 48 h. hit rate 12% among 420,000. AID 686979, 2013; note: nearly all actives have a fitted effect of over 55% in size
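Cell growth measured by CellTiter-Glo luminescence after a minimum 48 h, 37 C compound exposure with 20 nM CPT in Tdp1-knockout DT40 cells stably expressing hTDP1, seeded 400/well; qHTS titration format.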
ALOX12 inh: Primary qHTS assay for inhibitors of human arachidonate 12S-lipoxygenase (ALOX12): Round 2 | Potency, µM (highest dose often 108 µM), most hits filed as inhibitors | Polyunsaturated fatty acid lipoxygenase ALOX12 (Homo sapiens), P18054 | purified 12hLO, xylenol orange hydroperoxide absorbance | hit rate 1.1% among 580,000
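Purified human 12hLO (150 nM final) in 25 mM Hepes, 0.01% Triton X-100, pH 7.0 was preincubated 15 min at room temperature with compound. Then 40 uM arachidonic acid was added, 30 min. Hydroperoxide was read by Fe-XO absorbance ratio 573/405 nm.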
VP16 counter: VP16 counterscreen qHTS for inhibitors of ROR gamma transcriptional activity; Drosophila S2 Gal4-VP16 UAS-luciferase, luminescence, 20 h; Potency, µM (doses to about 53.6 µM), usual class: inhibitors; hit rate 3.5% among 310,000;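 note: Gal4-VP16 expression switched on by copper sulfate through the metallothionein promoter; nearly all actives have a fitted effect of over 50% in size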
ELG1 repair inh: qHTS screen for small molecules that inhibit ELG1-dependent DNA repair in human embryonic kidney (HEK293T) cells expressing luciferase-tagged ELG1 | hit rate 2.3% among 330,000 | AID 504467, 2011 | HEK293T ELG1-luciferase reporter, luminescence, 16 h; DNA damage induced by 5-fluorouridine | Potency, µM (highest dose often 46.1 µM), most hits filed as inhibitors; note: nearly all actives have a fitted effect of over 55% in size
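Step one: seed 2,000 cells per well. Step two: pin-transfer compound or DMSO alongside 5-fluorouridine. Step three: incubate 16 hr, 37 °C, 5% CO2. Step four: add ONE-Glo, wait 30 min, read luminescence.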
DT40 TDP1 no CPT: qHTS for Inhibitors of human tyrosyl-DNA phosphodiesterase 1 (TDP1): qHTS in cells in absence of CPT; hit rate 15% among 420,000; Potency, µM (series often up to 46.2 µM), usual class: inhibitors; DT40 Tdp1-/- hTDP1 cells, no CPT, ATP luminescence, 48 h; note: nearly all actives have a fitted effect of over 55% in size
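Camptothecin absent (DMSO only). Human TDP1-complemented DT40 knockout cells, 400 cells/well, 37 °C for minimum 48 hr; ATP measured via CellTiter-Glo, 30 min dark incubation, luminescence.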
RORgamma inh: qHTS for inhibitors of ROR gamma transcriptional activity; Nuclear receptor ROR-gamma (Mus musculus), P51450; Drosophila S2 Gal4-RORgamma UAS-luciferase reporter, 20 h; Potency, µM (series often up to 53.6 µM), most hits filed as inhibitors; hit rate 5.4% among 310,000; note: nearly all actives have a fitted effect of over 60% in size
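In this cell-based reporter format, copper sulfate (700 uM final) drives Gal4–ROR gamma fusion expression from a metallothionein promoter in Drosophila Schneider cells; compounds preincubated 1 hr, reporter read after 20 hr at ambient temperature.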
Hits are given with their value; n = inactive; u = inconclusive; x = no result shown; [ ] = remark or other dose. Shown are actives, neighbours in structure and some others; about 15% of the full set was active somewhere. Calls come from the whole dose curve; as a rule, active = well fitted curve in the direction sought with a large enough effect; inconclusive = small, poorly fitted or top-dose-only effect, or another doubt; inactive = no such curve, though single readings can be large; an effect the other way counts as inactive or inconclusive.

SMILES	TDP1 cell CPT	ALOX12 inh	VP16 counter	ELG1 repair inh	DT40 TDP1 no CPT	RORgamma inh
CN(Cc1ccccc1)c1ncnc2sccc12	u	n	u	n	11.6µM	u
CCOC(=O)[C@]12CCC=C1N(CCC1=CCCCC1)C(=O)[C@H](CC(=O)NCc1ccc(OC)c(OC)c1)C2	u	n	x	x	n	x
COc1ccc2[nH]c3c(N4CCN(Cc5ccc6c(c5)OCO6)CC4)ncnc3c2c1	14.6µM	n	u	25.9µM	23.1µM	n
O=[N+]([O-])c1ccccc1NCCNS(=O)(=O)c1ccc(Cl)cc1	n	n	n	n	n	n
CCN(CC)CCNC(=O)c1ccc2c(=O)n3nc(Nc4ccccc4)sc3nc2c1	5.8µM	u	x	x	4.6µM	x
CC1=CCC(CO)(CO)C(C)C1 (stereo not given)	x	n	x	x	x	x
CCn1c(SCC(=O)N2c3ccccc3Sc3ccccc32)nc2c1c(=O)n(C)c(=O)n2C	u	n	n	n	u	n
CSc1nnc(NC(=O)c2ccc3c(c2)OCO3)s1	n	n	4.5µM	u	n	2.5µM
Fc1ccc(NC(=S)NCc2ccccc2Cl)cc1	n	u	14µM	n	n	7.1µM
COc1cc(OC)c2ccc(=O)oc2c1C(CC(=O)N1CCOCC1)c1ccc2c(c1)OCO2 (stereo not given)	n	n	n	n	n	n
Cc1ccc(C(=O)N(Cc2nc(-c3ccc(C)cc3)no2)C(C)C)cc1	u	u	n	n	16.4µM	n
C/C(=N\NC(=O)c1ccc(-c2ccccc2)cc1)c1cccc(N)c1	n	n	n	n	n	12.6µM
c1ccc(Oc2ccccc2-c2cc(NCCc3cccnc3)n3nccc3n2)cc1	18µM	n	x	x	u	x
CC(NC(=O)CCc1ncc(-c2ccccc2)o1)c1ccc(S(C)(=O)=O)cc1 (stereo not given)	x	n	x	x	x	x
Cc1ccc(-n2ccnc(NCCc3ccc(S(N)(=O)=O)cc3)c2=O)cc1C	u	n	x	x	u	x
COc1cccc(NC(=O)C(OC(=O)c2ccc([N+](=O)[O-])o2)c2ccccc2)c1 (stereo not given)	n	n	n	n	n	14µM
Cc1ccc(C(=O)/C=C/c2sccc2C)cc1	x	n	x	x	x	x
NC(=S)NN=C1c2ccccc2-c2c(F)c(F)c(F)c(F)c21	7.3µM	u	x	x	12µM	x
Cc1onc(-c2c(Cl)cccc2Cl)c1C(=O)Nc1ccc2c(c1)OCCO2	u	n	n	n	n	n
CCc1ccc(CCC(=O)N2CCCC2)cc1	x	n	x	x	x	x
COc1cccc(CNC(=O)COc2ccc(C(=O)c3ccccc3)cc2)c1	u	n	n	n	16µM	n
CCOc1ccc(CCNC(=O)Cn2c(-c3nonc3N)nc3ccccc32)cc1OCC	10µM	n	n	u	13µM	n
COc1cc(F)ccc1-c1ccc(=O)n(Cc2ccc(F)cc2Cl)n1	x	n	x	x	x	x
O=C(CCN1C(=O)/C(=C/c2ccco2)SC1=S)Nc1ccc(C(=O)O)c(O)c1	n	u	n	n	n	n
CC(C)(C)c1ccc(OCCSc2nc(-c3cccs3)nc3cc(=O)[nH]n23)cc1	18.4µM	n	x	x	u	x
O=C(c1ccc(Cl)s1)N1CCC2(COc3ncccc3S(=O)(=O)N2)C1 (stereo not given)	x	n[6.33 µM]	x	x	x	x
Cc1nc2ccc(C(=O)Nc3cccc(OCC(=O)N(C)C)c3)cn2c1N(C)CC1CCCCC1	21µM	n	x	x	13µM	x
Cc1ccc(CCNC(=O)c2cc3c(s2)-c2c(C)cccc2OC3)cc1	u	n	x	x	u	x
